Source: PubChem BioAssay AID720650 (Broad Institute, 2013)
Values without a mark were called inactive. Active and inactive are the calls of the source. The rule behind the calls is not given here.

Test: Biochemical counterscreen for C difficile toxins, absence of UDPG, inhibitor dose response (AID 720650)
Details: series mostly up to 19.5 µM

SMILES | AC50
CCCCn1c(N)c(N(CC)C(=O)c2cccs2)c(=O)[nH]c1=O | > 39 µM
COc1cc2[nH]c(=S)nc(NCCC(C)C)c2cc1OC | inactive
O=C(c1ccccc1)c1coc2ccc(O)c(Cl)c12 | 12.7 µM (active)
COCCNc1cc(N)c([N+](=O)[O-])cc1[N+](=O)[O-] | inactive
Cn1c(SCC(=O)c2cc3ccccc3o2)nnc1-c1ccccc1 | inactive
COCC#Cc1ccc2c(c1)O[C@H](CN(C)C(=O)CC1CC1)[C@@H](C)CN([C@H](C)CO)S2(=O)=O | inactive
Cc1onc(-c2ccccc2Cl)c1C(=O)Nc1cnn(Cc2ccccc2)c1 | inactive
COc1ccc2[nH]c3c(=O)n(CCCCC(=O)NCCN4CCCC4)c(=S)[nH]c3c2c1 | 18.5 µM (active)
Oc1ccc(Cc2ccc(Cl)cc2)c(O)c1 | > 39 µM
CC(C)Cc1nnc(NC(=O)CCC(=O)NCc2ccccc2Cl)s1 | inactive
O=C1Nc2ccc(Br)cc2C1Cc1ccccc1F (centres undefined) | 7.69 µM (active)
COc1ccccc1/C=N/NC(=O)CC(=O)NCc1ccccc1 | > 39 µM
COc1cc(NC(=O)CSc2nc3[nH]ncc3c(=O)n2-c2ccccc2C)cc(OC)c1OC | inactive
CCOC(=O)c1ccc(N=c2sc(C(=O)OC)cc(=O)n2CCCN2CCOCC2)cc1 | inactive
COc1ccc(CC(=O)NNC(=S)NC(=O)c2cccnc2)cc1 | inactive
CCC(=O)Nc1ccc2c(c1)OC[C@H](C)N(C(=O)NC(C)C)C[C@@H](C)[C@@H](OC)CN(C)C2=O | inactive
O=c1[nH]c(/C=C\c2ccc(O)cc2)nc(O)c1[N+](=O)[O-] | 12.2 µM (active)
COc1ccc(/C=C/c2onc(C)c2S(=O)(=O)N2CCC(C(=O)N3CCCCCC3)CC2)cc1 | inactive
COc1ccc(CNC(=O)C2=CC(c3ccc(OC)c(OC)c3)=NS(=O)(=O)N2C)cc1 | > 39 µM
CC(=O)c1cccc(OCC(=O)c2cc(C)n(-c3cc(C)on3)c2C)c1 | 12 µM (active)

SMILES | AC50
CCCCNS(=O)(=O)c1ccc(OCC(=O)OC)cc1 | inactive
CNC(=O)C[C@@H]1CC[C@@H]2[C@H](COc3ccc(NS(=O)(=O)c4ccccc4C)cc3C(=O)N2C)O1 | inactive
COCC(=O)N1CC[C@@H]2[C@@H](CO)N(C)c3ccc(-c4ccccc4)cc3[C@@H]21 | 3.88 µM (active)
Cc1cc(C)c(S(=O)(=O)c2ccc(Cl)cc2C)c(Cl)n1 | > 39 µM
Oc1ccc(/C=N/Nc2ncnc3nc[nH]c23)cc1 | inactive
C/C(=N\Nc1cc(N2CCOCC2)ncn1)c1ccc(O)cc1 | inactive
O=C(CN1C(=O)NC2(CCCc3ccccc32)C1=O)NCc1cccs1 (centres undefined) | inactive
Cn1c(=O)c2c([nH]c(=S)n2Cc2ccc(Cl)cc2)n(C)c1=O | inactive
CCN1CCN(c2oc(-c3ccccc3C)nc2S(=O)(=O)c2ccccc2)CC1 | inactive
Cc1ccc(S(=O)(=O)Oc2ccccc2/C=C2\SC(=O)NC2=O)cc1 | inactive
CCN(CC)CCNC(=O)C1CCN(S(=O)(=O)c2c(C)noc2/C=C/c2ccccc2F)CC1 | inactive
O=C(COc1cccc(C(F)(F)F)c1)N1CCN(c2ccc(O)cc2)CC1 | inactive
COc1cccc(C(=O)OCC(=O)Nc2cc(C)on2)c1OC | inactive
C[C@H]1CN([C@@H](C)CO)C(=O)c2c(c3ccccc3n2C)-c2ccccc2CO[C@H]1CN(C)C | inactive
CCCc1[nH]c(=O)c(C#N)c2c1CCCC2 | inactive
CNC(=O)C1CCN(S(=O)(=O)c2c(C)noc2/C=C/c2ccccc2F)CC1 | inactive
COC(=O)C1=C[C@@H](C(=O)OC)[C@@H]2C3=C(C(=O)[C@]2(C)NC(=O)c2ccccc2)[C@H](C)n2c(=O)n(C)c(=O)n2[C@@H]3C1 | inactive
CC(=O)Oc1ccc(/C=N/NC(=O)CCSc2ccccc2)cc1 | inactive
O=C(N/N=C/c1ccc(O)c(O)c1)C1CC1 | > 39 µM
